A selection: hits, their analogues and other compounds. The true share with any hit is near 7.9%.
LASV entry inh: qHTS for Inhibitors of binding or entry into cells for Lassa Virus; Lassa virus pseudotype entry inhibition, cell reporter; Potency, µM (highest dose often 37.9 µM), usual class: inhibitors; 1.2% of 300,000 active; AID 540256, 2011; calls by dose curve; tested in HEK293 cells; note: nearly all actives have a fitted effect of over 50% in size
MARV entry inh: qHTS for inhibitors of binding or entry into cells for Marburg Virus. Marburg virus pseudotyped entry inhibition, cell reporter. Potency, µM (series often up to 37.8 µM), usual class: inhibitors. 1.8% of 300,000 active; calls by dose curve; tested in HEK293 cells
FMDV antiviral: High Throughput Screening for Foot and Mouth Disease Virus Antivirals | FMDV antiviral cell-based qHTS | Potency, µM (series often up to 57.9 µM), most hits filed as inhibitors | 1.2% of 410,000 active; calls by dose curve; tested in HEK293T cells; note: read-out not given here; nearly all actives have a fitted effect of over 45% in size
HCMV inh: qHTS Assay for inhibitors of the human cytomegalovirus (HCMV) | AID 1259415, 2018 | 4.5% of 410,000 active | activity change, negative = inhibition, % at 57.5 µM | HFF cells, HCMV-luciferase reporter, 72 h; hits give low values; in the data active = activity change below about -60%; inconclusive = no clear call, values can overlap the other calls; inactive = above about -39%
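Screen run at 2 compound doses on HFFs infected with reporter HCMV, MOI 1 PFU/cell. Luciferase activity from cell lysates at 72 h post infection gave inhibition relative to buffer-only and Salinomycin wells.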
HCV inhibitor: qHTS Assay for Inhibitors of Hepatitis C Virus (HCV). Huh7.5.1 HCVcc-Cre infection, luciferase reporter, 44 h. Potency, µM (highest dose often 41.8 µM), usual class: inhibitors. 3.4% of 340,000 active. AID 651820, 2012; active = well fitted inhibition curve with a large enough effect; inconclusive = small, poorly fitted or top-dose-only effect, or another doubt; inactive = no such curve, though single readings can be large or run the other way
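After 44 h co-culture of compound, cells and HCVcc-Cre (~0.5 moi), substrate is added for 15 min at room temperature and luciferase measured over 15 sec. Cells were seeded at 1,000/well and pre-cultured 4 h.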
A number is an active result; . = inactive; ? = inconclusive; / = no result given; ! = repeats disagree.

SMILES	LASV entry inh	MARV entry inh	FMDV antiviral	HCMV inh	HCV inhibitor
Cc1ccc(NC(=O)N2CC3CCCN3c3ccccc32)cc1Cl (stereo not given)	.	/	.	.	/
CCn1c2ccccc2c2cc(/C=N/O)ccc21	.	.	.	-74	11µM
O=C1OC(c2cccs2)=N/C1=C\c1ccc(-c2cccc(Cl)c2)o1	.	.	.	.	.
CCn1c(SCC(=O)Nc2cc(C)on2)nc2c(c1=O)SC(C)C2 (stereo not given)	.	.	/	.	.
Cc1cccc(N2CCn3c2nc2c3c(=O)n(C/C=C/c3ccccc3)c(=O)n2C)c1	.	/	.	.	/
O=C(Nc1cccnc1)c1ccc(N2CCCC2)c([N+](=O)[O-])c1	.	.	.	.	11.2µM
Cc1cccc(N=C2NN=C(c3c(C)[nH]c4ccccc34)CS2)c1	?	?	?	-98.9	?
Cc1ccc(C)c(NC(=O)CCN2CCC(C)CC2)c1	.	.	.	.	.
CC(=O)N(Cc1cc2c(C)cc(C)cc2[nH]c1=O)C1CCCCC1	.	?	.	.	.
CCS(=O)(=O)c1nc(S(=O)(=O)c2ccc(Cl)cc2)c(N2CCCC2)s1	/	/	.	.	.
CNC(=S)N/N=C(\C)c1ccc(N2CCOCC2)cc1	/	/	.	-99	.
O=C(CSc1nnc2scc(-c3ccccc3)n12)Nc1nsc(-c2ccccc2)n1	.	20.6µM!	31.6µM	?	11.2µM!
CC(C)n1c(=S)[nH]c2ccccc2c1=O	.	.	.	?	.
Cc1cccc(C(=O)Nc2ccc3c(c2)nc(C)n3C)c1	?	?	.	-101.7	.
COc1cccc(C(C)(O)c2nc(-c3ccc(N(C)C)cc3)cs2)c1 (stereo not given)	/	/	.	-74	/
CCCC1OC23CCCCC2C(C#N)(C(=N)O3)C1(C#N)C#N (stereo not given)	.	.	.	.	?
Cc1nn(C(=O)c2cccc(F)c2)c(C)c1S(=O)(=O)N1CCCCCC1	.	/	.	-91	/
COC(=O)[C@@]1(Cc2ccc(F)cc2)[C@H]2c3cc(C(=O)N(C)C)n(Cc4ccccc4)c3C[C@H]2CN1C(=O)c1ccccc1	?	13µM	?	?	.
O=C(NCCCc1ccncc1)C1CCC(=O)N(CCc2cccc(F)c2)C1 (stereo not given)	.	?	.	?	.
CCOC(=O)[C@@H]1[C@H]2COc3ccc(Br)cc3[C@@H]2N2C(=O)N(c3ccc(C)cc3)C(=O)[C@@]12C	/	/	.	.	.
O=C(NCc1nnc(SCc2ccc(C(F)(F)F)cc2)n1-c1ccccc1)C12CC3CC(CC(C3)C1)C2	?	11.2µM	?	.	?
COc1ccc(Nc2oc(COc3cccc(C)c3)nc2C#N)cc1	11µM	?	.	.	?
CCNc1nc(CN2CCCCC2)nc2scc(-c3ccccc3)c12	?	4.5µM	?	-95	10µM
COC(=O)c1c(NC(=O)C2CC2)sc2c1CCCC2	/	/	.	.	10µM
CCN(CC)c1ccc(CNCCCSc2nnnn2C)cc1	.	.	.	.	/
SMILES	LASV entry inh	MARV entry inh	FMDV antiviral	HCMV inh	HCV inhibitor
CCN(CC)CCCNC(=O)c1sc2ncn(CC(=O)Nc3ccc(C)c(Cl)c3)c(=O)c2c1C	/	/	.	-63.2	14.1µM
O=C1CCC[C@H]2[C@@H](Cc3ccccc3)[C@H](N(Cc3ccccc3)Cc3ccccc3)CC[C@]23CCCN13	/	/	/	.	/
Cc1ccccc1CSCc1nc2ccccc2[nH]1	?	?	.	.	?
Cc1ccc(NCSc2ccc(Cl)cc2)cc1	.	.	.	.	10µM
CC(C)(c1ccccc1)c1ccc(OCC(O)CN2CCCC2)cc1 (stereo not given)	?	2.8µM	.	.	?
CCOc1ccc(CN2CCN(C(=O)c3ccccc3)CC2)cc1	.	?	?	.	11.2µM
CC(C)CC(NS(=O)(=O)c1ccccc1)C(=O)O (stereo not given)	.	.	.	.	.
CC(C)n1c(=S)[nH]c2cc(Cl)ccc21	/	/	.	-72	.
Cc1ccccc1CN1C(=O)CSCC1(C)C(=O)Nc1ccc2c(c1)OCCO2 (stereo not given)	/	/	.	.	/
COc1ccc(NC(=O)c2cc(C3CCCCN3S(=O)(=O)Cc3ccccc3)on2)c(C)c1 (stereo not given)	/	/	.	.	/
O=C(NC1CCCCC1)C(c1ccccc1)N(Cc1ccc2c(c1)OCO2)C(=O)c1cnsn1 (stereo not given)	?	11.2µM	.	.	.
CCC(CC)COC(=O)C1=C(C)NC(=O)NC1c1ccccc1Br (stereo not given)	.	.	?	?	.
CC(C)(C)OC(=O)NCc1ccc(CNC(=O)c2nc[nH]c2C(=O)N2CCc3ccccc3C2)cc1	/	/	40µM	.	?
CC(C)Cc1ccc(CN2CCCC(NC(=O)c3ccoc3)C2)cc1 (stereo not given)	?	?	.	.	?
O=C(O)[C@@H](O)c1ccco1	/	.	/	/	/
O=C(COC(=O)c1ccc(Cl)nc1)Nc1nnc(-c2ccccc2)o1	.	.	.	.	.
CCCN(CCC)CCCNC(=O)Cn1cnc2sc(C)c(S(=O)(=O)N3CCCCC3)c2c1=O	?	.	.	-70.6!	.
COc1cccc(Nc2ccccc2C(=O)O)c1	?	.	.	.	.
Fc1ccc([C@H]2CCNCC2COc2ccc3c(c2)OCO3)cc1 (stereo not given in full)	/	/	.	/	/
CCOC(=O)C1(Cc2ccccc2Cl)CCN(Cc2csc(C(C)=O)c2)CC1	?	?	.	.	13µM
CC(C)CO/N=C1\C[C@@H](O)[C@@H](O)[C@@H]2[C@@H]3C(=O)N(c4cccc(Oc5ccccc5)c4)C(=O)[C@@H]3CC[C@@H]12	/	.	/	/	/
O=C(Cc1ccccc1)NNC(=O)C1CC=CCC1 (stereo not given)	.	.	.	.	.
Cc1cc(C)n(/N=C/c2cccs2)c(=O)c1C#N	.	.	.	-76	.
COc1ccc(/C=C/c2nc3ccccc3n2Cc2ccccc2OC)cc1	?	?	.	-98	?
CCc1ccc(CN2CCC(n3nccc3NC(=O)C3CCCC3)CC2)cc1	?	.	.	.	/
SMILES	LASV entry inh	MARV entry inh	FMDV antiviral	HCMV inh	HCV inhibitor
COc1ccc(C(=O)Nc2ccc(NC(=O)c3cnccn3)cn2)cc1	.	.	/	.	12.6µM
CC1CC2(C)Oc3ccccc3CC2C(C)C1CNCCCN(C)C (stereo not given)	?	?	?	-99	?
O=C(NNC1=NS(=O)(=O)c2ccccc21)c1ccc([N+](=O)[O-])cc1	7.94µM	?	.	.	.
CN(c1ccc(OCC(=O)Nc2ccccc2C(=O)O)cc1)S(=O)(=O)c1ccc(Cl)cc1	3.2µM	3.5µM	.	-82	.
Cc1cc(NC2CCCCC2)nc(NCc2ccccc2)n1	23µM	12µM	?	-93	?
CN=C(Nc1cccnc1)c1ccccc1	.	?	.	.	.

Screening results as filed in PubChem BioAssay.
